IDE inh = human IDE inhibitors in live cells, primary screen, fluorescence polarization, HEK cells, FAbetaB substrate. Insulin-degrading enzyme (Homo sapiens), P14735. FAbetaB cleavage. AID 434962, 2010. 320,000 compounds, 0.41% hits. inhibition, % at 5.59 µM;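 active = percent inhibition above the average of all tested compounds plus 3 SD, set per screening campaign, cut at about 16% in these data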;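 also: IDE supplied by intact live HEK cells; FP after avidin binding of uncleaved biotin substrate so inhibition keeps polarization high; 0% = DMSO wells and 100% = 60 µM reference IDE inhibitor Ii1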
IDE act = human IDE activators in live cells, primary screen, fluorescence polarization, HEK cells, FAbeta-B substrate | Insulin-degrading enzyme (Homo sapiens), P14735 | 340,000 compounds, 0.073% hits | FAbeta-B cleavage; 0% vehicle, 100% cell-free pure enzyme wells | activation, % at 5.96 µM;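 active = activation above the mean of all tested compounds plus 3 SD, set per screening campaign, cut at about 17% in these data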
cardiac RTF act = cardiac RTF calcium sensitivity activators, primary screen, biochemical, IANBD-TnC fluorescence, EC20 calcium; IANBD-labeled TnC RTF fluorescence at EC20 calcium; 0% EC20 calcium, 100% full calcium; activation, % at 7.2 µM; 340,000 compounds, 0.24% hits;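 active = activation above the mean over all tested compounds plus 3 SD, cut at about 30% in these data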;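 also: rise in fluorescence read as greater calcium sensitivity of cardiac thin filaments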
Cardiac RTF inh = cardiac RTF calcium sensitivity inhibitors, primary screen, biochemical, IANBD-TnC fluorescence, EC70 calcium | IANBD-labeled cardiac RTF, Ca2+ fluorescence | inhibition, % at 7.15 µM | 340,000 compounds, 0.12% hits | AID 493244, 2011;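 active = inhibition above the mean inhibition of all tested compounds plus 3 SD, cut at about 17% in these data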;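 also: assay run at fixed EC70 calcium of 1.6 mM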
CRFR2-BP ag = agonists of CRF-BP/CRF-R2 complex, primary screen, cell-based, HEK293, calcium dye fluorescence, uHTS | CRF-binding protein / CRF receptor 2 complex (human) | calcium dye fluorescence (FLIPR); percent of saturating CRF peptide response | activation, % at 13.2 µM | 350,000 compounds, 0.46% hits;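 active = activation of at least 50%, plus an integration ratio under a set limit after plate pattern correction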;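 also: plate controls were neutral control wells without compound for no effect and CRF at EC100 for full effect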
TPT1 inhibitor = Candida albicans TPT1 enzyme inhibitors, primary screen, biochemical, fluorescence polarization | tRNA 2'-phosphotransferase TPT1 (Candida albicans SC5314) | recombinant caTPT1, FP RNA substrate dephosphorylation | inhibition, % at 5 µM | 300,000 compounds, 0.81% hits | AID 1962, 2009;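 active = inhibition above the mean of all tested compounds plus 3 SD, set per screening campaign, cut at about 24% in these data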;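 also: plate controls were DMSO alone for no effect and ferristatin control at 100 nM for full effect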
caTPT1 confirm = Candida albicans TPT1 inhibitors, confirmation, biochemical, fluorescence polarization, triplicate | 2,400 compounds, 74% hits | inhibition, % at 5 µM | AID 2149, 2009 | shares compounds with TPT1 inhibitor | recombinant caTPT1, RNase T1 coupled;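 active = inhibition above the primary screen limit, the mean inhibition of all tested compounds plus 3 SD, cut at about 25% in these data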
RNase T1 inh = RNase T1 inhibitors, counter-screen for TPT1 inhibitor project, biochemical, fluorescence polarization. shares compounds with TPT1 inhibitor. RNase T1 cleavage, 1536-well. inhibition, % at 5 µM. 2,400 compounds, 83% hits. AID 2153, 2009;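 active = inhibition above the solvent-only control well mean plus 3 SD, limit set per screening run, cut at about 23% in these data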;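 also: plate controls were DMSO wells with enzyme for no effect and wells without RNase T1 for full effect; inhibitors block cleavage so intact labeled substrate keeps polarization high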
IDE cell inh cf = human IDE inhibitors in live cells, confirmation, fluorescence polarization, HEK cells, FAbetaB substrate; shares compounds with IDE inh; FAbetaB cleavage; inhibition, % at 5.59 µM; 1,200 compounds, 51% hits; AID 435028, 2010;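 active = mean inhibition across triplicate wells above the cutoff set by the earlier primary insulin-degrading enzyme screen, cut at about 16% in these data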;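 also: 0% = DMSO wells and 100% = 60 µM reference IDE inhibitor Ii1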
HEK293 tox = cytotoxicity in HEK cells, cytotoxicity control for IDE inhibitor project, cell-based, luminescence; shares compounds with IDE inh; HEK293 cytotoxicity, ATP luminescence; inhibition, % at 5.59 µM; 1,200 compounds, 28% hits; in the data active = inhibition above about 22%;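 also: 0% = vehicle wells and 100% = reference cytotoxic drug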
Active calls of the source: *. Most compounds without a hit are left out; they make up all but 1.5% or so of the library.

For Cc1ccc(-n2c(O)c(/C=C/C=Nc3ccccc3)c(=O)[nH]c2=O)cc1 the results were IDE inh 21*, IDE act -29, cardiac RTF act 39*, Cardiac RTF inh -39, CRFR2-BP ag 53*, TPT1 inhibitor 134*, caTPT1 confirm 51*, RNase T1 inh 48*, IDE cell inh cf 30* and HEK293 tox 3.
For CCC(=O)N1c2ccc(S(=O)(=O)CCC(=O)N3CCC4(CC3)OCCO4)cc2CC1C (centres undefined) the results were IDE inh 5, IDE act -3, cardiac RTF act 5, Cardiac RTF inh 4, CRFR2-BP ag 3 and TPT1 inhibitor -2.
`COC(=O)C1=Nc2ccccc2/C1=C\c1c(O)n(-c2ccc(Br)cc2)c(=O)[nH]c1=O` gave IDE inh 6, IDE act 1, cardiac RTF act 7, Cardiac RTF inh -19, CRFR2-BP ag 4, TPT1 inhibitor 27*, caTPT1 confirm 33* and RNase T1 inh 44*.
Cc1cc(C)c(C2=NOC(O)(C(F)(F)F)C2)c(=O)[nH]1 (centres undefined) was read as IDE inh -1, IDE act 0, cardiac RTF act -2, Cardiac RTF inh -2, CRFR2-BP ag -1 and TPT1 inhibitor 4.
C=CCn1c(O)c(/C=C/C=Nc2ccccc2)c(=O)[nH]c1=O was read as IDE inh 18*, IDE act -1, cardiac RTF act 2, Cardiac RTF inh -4, CRFR2-BP ag 31, TPT1 inhibitor 84*, caTPT1 confirm 107*, RNase T1 inh 129*, IDE cell inh cf 11 and HEK293 tox 6.
For Cc1cccc(N2C(=O)NC(=O)/C(=C/c3ccc(-c4ccc(C(=O)O)c(Cl)c4)o3)C2=O)c1 the results were IDE inh 1 and TPT1 inhibitor 16.
For O=c1c2ccccc2nc(/C=C/c2ccc(O)cc2)n1-c1ccc(O)cc1 the results were IDE inh 62*, IDE act -70, cardiac RTF act 2, Cardiac RTF inh -2, CRFR2-BP ag 2, TPT1 inhibitor 10, IDE cell inh cf 133* and HEK293 tox 21.
For ClCCOCCCl the results were IDE inh 5, IDE act -1, cardiac RTF act -4, Cardiac RTF inh -7 and CRFR2-BP ag 2.
Screening CC(=O)Nc1ccc2c(c1)CC1(C(=O)N(C)C(=O)N(C)C1=O)C1CCCN21 (centres undefined) returned IDE inh 1, IDE act 3, cardiac RTF act -1, Cardiac RTF inh -14, CRFR2-BP ag 3 and TPT1 inhibitor 1.
Cc1ccc(N2C(=O)NC(=O)/C(=C\c3ccc([N+](=O)[O-])o3)C2=O)cc1 was read as IDE inh 3, TPT1 inhibitor 29*, caTPT1 confirm 50* and RNase T1 inh 21.
`CCN(CC)c1ccc(/C=C2\C(=O)NC(=S)N(C)C2=O)o1` gave IDE inh 26*, IDE act -25, cardiac RTF act 53*, Cardiac RTF inh -78, CRFR2-BP ag 58*, TPT1 inhibitor 123*, caTPT1 confirm 135*, RNase T1 inh 135*, IDE cell inh cf 29* and HEK293 tox 14.
For O=C1NC(=O)N(Cc2ccco2)C(=O)/C1=C\c1cccn1CCOc1ccc(Cl)cc1 the results were IDE inh 9, IDE act -3, cardiac RTF act -1, Cardiac RTF inh -2, CRFR2-BP ag 4, TPT1 inhibitor 62*, caTPT1 confirm 15 and RNase T1 inh 19.
O=C1NC(=O)N(c2cccc(Cl)c2)C(=O)/C1=C\c1ccc(Sc2nc3ccccc3[nH]2)o1 was read as IDE inh 26*, IDE act -33, cardiac RTF act 20, Cardiac RTF inh -38, CRFR2-BP ag 19, TPT1 inhibitor -30, IDE cell inh cf 15 and HEK293 tox 10.
For O=C(Nc1nc(-c2ccccc2)c(-c2ccccc2)s1)c1ccc(S(=O)(=O)N(CCCl)CCCl)cc1 the results were IDE inh -1, IDE act 1, cardiac RTF act -3, Cardiac RTF inh -9, CRFR2-BP ag -1 and TPT1 inhibitor 0.
For Cc1cc(/C=C2/C(=O)NC(=O)N(Cc3ccco3)C2=O)c(C)n1-c1ccccc1 the results were IDE inh 7, IDE act -4, cardiac RTF act 2, Cardiac RTF inh -7, CRFR2-BP ag 3 and TPT1 inhibitor 23.
CCOC(=O)c1c(C)n(Cc2ccccc2)c2ccc(OCC(O)CNC(C)(C)C)cc12 (centres undefined) was read as IDE inh 38*, IDE act -19, cardiac RTF act -3, Cardiac RTF inh 1, CRFR2-BP ag 1, TPT1 inhibitor -2, IDE cell inh cf 19* and HEK293 tox 18.
O=c1[nH]c(=O)n(C2CCCCC2)c(O)c1/C=C/C=Nc1ccccc1 was read as IDE inh 21*, IDE act -40, cardiac RTF act 55*, Cardiac RTF inh -83, CRFR2-BP ag 112*, TPT1 inhibitor 89*, caTPT1 confirm 81*, RNase T1 inh 76*, IDE cell inh cf 42* and HEK293 tox 8.
`CCN1/C(=C\C=C\C2=[N+](CC)c3ccccc3C2(C)C)C(C)(C)c2ccccc21` gave IDE inh 82*, IDE act -95, cardiac RTF act 895*, Cardiac RTF inh inactive, CRFR2-BP ag 260*, TPT1 inhibitor -203, IDE cell inh cf 173* and HEK293 tox 120*.
CC1CCCN(c2ccc(C(=O)N3CCC4(CC3)OCCO4)cc2[N+](=O)[O-])C1 (centres undefined) was read as IDE inh -4, IDE act 6, cardiac RTF act 6, Cardiac RTF inh 0, CRFR2-BP ag -2 and TPT1 inhibitor -3.
Screening COC(=O)C1=C(c2ccc(Cl)c(C(F)(F)F)c2)C[C@@H]2CC[C@H]1N2C(=O)NCCCOC(C)C returned IDE inh -2, IDE act 5, cardiac RTF act -4, Cardiac RTF inh -13 and CRFR2-BP ag -1.
